In PubChem BioAssay (NCI):
Compounds without any hit were thinned out: in the full panel of roughly 79,000, 15% have a hit. Values without a mark were called inactive. Active and inactive are the calls of the source. No stated cut-off is given here; in the data, active means growth inhibition above about 70%; inactive means the rest.

Key:
[1] = NCI Yeast Anticancer Drug Screen. Data for the rad50 strain (AID 155);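 further: 0% = growth of vehicle-only cultures of the same strain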; conditions: S. cerevisiae rad50 strain growth inhibition, hits give high values
Procedure, shortened: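 A DNA repair-deficient yeast mutant serves as the test organism; compound-induced growth inhibition is calculated against vehicle-treated cells.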

[2] = NCI Yeast Anticancer Drug Screen. Data for the mec2-1 strain (AID 157); conditions: S. cerevisiae mec2-1 strain, hits give high values
Procedure, shortened: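 Vehicle-treated cultures served as reference for growth inhibition of compound-exposed mec2-1 yeast.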

[3] = NCI Yeast Anticancer Drug Screen. Data for the sgs1 mgt1 strain (AID 161);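 further: 0% = growth of cultures given vehicle only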; conditions: S. cerevisiae sgs1 mgt1 strain, hits give high values
Procedure, shortened: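 Test agents were incubated with a DNA-repair-mutant yeast strain. Growth was then read and compared against vehicle-treated controls.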

[4] = NCI Yeast Anticancer Drug Screen. Data for the cln2 rad14 strain (AID 165);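 further: 0% = growth equal to vehicle treated cultures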; conditions: S. cerevisiae cln2 rad14 strain, hits give high values
Procedure, shortened: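 Each compound was tested on cln2 rad14 yeast. Inhibition of growth was calculated against vehicle-exposed controls.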

[5] = NCI Yeast Anticancer Drug Screen. Data for the bub3 strain (AID 167); conditions: S. cerevisiae bub3 mutant strain, hits give high values
Procedure, shortened: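 Inhibition values come from growth of compound-treated mutant yeast normalised to vehicle-treated controls.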

[6] = NCI Yeast Anticancer Drug Screen. Data for the mlh1 rad18 strain (AID 175); conditions: S. cerevisiae mlh1 rad18 strain growth inhibition, hits give high values
Procedure, shortened: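 Vehicle-treated cultures served as the reference for growth inhibition in a yeast strain carrying DNA damage repair alterations exposed to each compound.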

[7] = at 5.0 µM (retest, dose inferred, filed as 0.5)
[8] = at 50.0 µM (retest, dose inferred, filed as 5.0)

Row | Compound | growth inhibition [1, 7] | growth inhibition [1, 8] | growth inhibition ([1]; at 50.0 µM) | growth inhibition [2, 7] | growth inhibition [2, 8] | growth inhibition ([2]; at 50.0 µM) | growth inhibition [3, 7] | growth inhibition [3, 8] | growth inhibition ([3]; at 50.0 µM) | growth inhibition [4, 7] | growth inhibition [4, 8] | growth inhibition ([4]; at 50.0 µM) | growth inhibition [5, 7] | growth inhibition [5, 8] | growth inhibition ([5]; at 50.0 µM) | growth inhibition [6, 7] | growth inhibition [6, 8] | growth inhibition ([6]; at 50.0 µM)
1 | Cc1cc(NC(=S)SCc2ccc3c(c2)OCO3)ccc1Cl | 31% | 98% (active) | 91.5% (active) | 16% | 99% (active) | 91.8% (active) | 44% | 98% (active) | 91.5% (active) | 38% | 98% (active) | 89.7% (active) | 52% | 99% (active) | 91% (active) | 24% | 97% (active) | 90.2% (active)
2 | COc1ccc(/C=N/NC(=O)c2ccco2)cc1OC | -5% | 0% | 63.5% | -5% | -15% | 73.2% (active) | -3% | 5% | 23.8% | -21% | -20% | 19.1% | -7% | -13% | 56.2% | -6% | -14% | 35.8%
3 | OC(OC/C(I)=C(/I)COC(O)C(Cl)(Cl)Cl)C(Cl)(Cl)Cl (configuration not stated) | 28% | 96% (active) | 97.2% (active) | 34% | 94% (active) | 96.9% (active) | -2% | 86% (active) | 94.8% (active) | -10% | 70% (active) | 76.7% (active) | 1% | 94% (active) | 93.1% (active) | 13% | 95% (active) | 97.1% (active)
4 | Nc1c(C(=O)Nc2ccccc2)[n+]([O-])c2ccccc2[n+]1[O-] | -2% | 73% (active) | 98.2% (active) | -3% | 60% | 97.7% (active) | 1% | 88% (active) | 98% (active) | -8% | 78% (active) | 97.2% (active) | -4% | 90% (active) | 98.7% (active) | -4% | 91% (active) | 98.2% (active)
5 | O=C(NC(=Nc1ccccc1)SCCSC(=Nc1ccccc1)NC(=O)c1ccccc1)c1ccccc1 | 0% | 0% | 85.6% (active) | 18% | 18% | 79.9% (active) | 10% | 10% | 86.2% (active) | 5% | 5% | 84.5% (active) | -3% | -3% | 88% (active) | 1% | 1% | 78% (active)
6 | COC(=O)[C@@]12OC[C@]34[C@H]([C@@H](O)[C@@H]1O)[C@@]1(C)CC(=O)C(OC(=O)CC(=O)OC5=C(C)[C@@H]6C[C@H]7OC(=O)[C@H](OC(=O)/C=C(\C)C(C)C)[C@H]8[C@]9(C(=O)OC)OC[C@]78[C@H]([C@@H](O)[C@@H]9O)[C@@]6(C)CC5=O)=C(C)[C@@H]1C[C@H]3OC(=O)[C@H](OC(=O)/C=C(\C)C(C)C)[C@@H]24 | 45% | 98% (active) | 90.3% (active) | 43% | 99% (active) | 92.3% (active) | 42% | 98% (active) | 92.5% (active) | 49% | 98% (active) | 89.6% (active) | 57% | 99% (active) | 92.2% (active) | 58% | 97% (active) | 84.5% (active)
7 | O=C1c2cccc(NCCNCCO)c2C(=O)c2cccc(NCCNCCO)c21 | 18% | 58% | -10.3% | -8% | -8% | 7% | 17% | 13% | 31% | 24% | 32% | 15.4% | 15% | 22% | 45.1% | 8% | 15% | 8.2%
8 | CN(C)CCN(C)CCC(=O)/C=C/c1ccccc1 | 95% (active) | 99% (active) | 87.9% (active) | 100% (active) | 99% (active) | 84.3% (active) | 98% (active) | 99% (active) | 99.5% (active) | 86% (active) | 99% (active) | 96% (active) | 99% (active) | 99% (active) | 98.2% (active) | 99% (active) | 99% (active) | 99.5% (active)
9 | O=C(O)CN(CC(=O)O)C1CCCCC1N1CC(=O)OC(=O)C1 (configuration not stated) | 35% | 35% | 74.3% (active) | 17% | 17% | 81.1% (active) | 26% | 26% | 75% (active) | 3% | 3% | 64.3% | -7% | -7% | 80.3% (active) | 25% | 25% | 76% (active)
